Results filed as inconclusive are left out. Calls of active or inactive are those of the source. The call rests on the fitted dose curve; in most records, active means well fitted curve in the direction sought with a large enough effect; inconclusive means small, poorly fitted or top-dose-only effect, or another doubt; inactive means no such curve, though single readings can be large; an effect the other way counts as inactive or inconclusive.
Columns and labels:
[1] = tested on: NIH3T3; test: qHTS assay to identify novel small-molecules to repurpose for Merkel cell carcinoma treatment (AID 1296009); settings: MCC and control cell lines, CellTiter-Glo viability, 72 h; at 44.8 µM (top of the series) unless noted; further: nearly all actives have a fitted effect of over 60% in size
In short: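 After compound transfer in DMSO, plates were kept 72 hr at 37 degree celsius. Luminescent ATP signal from CellTiter-Glo served as viability measure, normalized against DMSO and no-cell controls.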

[2] = tested on: C33A; test: Primary qHTS to identify gynecologic anti-cancer compounds using libraries of approved drugs and bioactive compounds (AID 1345084); settings: Gynecologic cancer cell panel viability, ATPlite luminescence, 48 h; series mostly up to 57.5 µM; further: on the % scale 0 is the no-effect control and ±100 the full control effect; nearly all actives have a fitted effect of over 55% in size
In short: (§1)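 Luminescence from the ATPlite ATP-monitoring reagent indicates viable cell number; lower signal means cytotoxicity. Cells received compound 16 h after seeding and were exposed for 48 h across five concentrations.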

[3] = tested on: CAOV3; test: as above; settings: Gynecologic cancer cell panel viability, ATPlite luminescence, 48 h; series mostly up to 57.5 µM
In short: as §1

[4] = tested on: CASKI; test: as above; settings: Gynecologic cancer cell panel viability, ATPlite luminescence, 48 h; series mostly up to 57.5 µM
In short: as §1

[5] = tested on: Es-2; test: as above; settings: Gynecologic cancer cell panel viability, ATPlite luminescence, 48 h; series mostly up to 57.5 µM
In short: as §1

[6] = tested on: Hek293T; test: as above; settings: Gynecologic cancer cell panel viability, ATPlite luminescence, 48 h, control line for the selectivity index; series mostly up to 57.5 µM
In short: as §1

[7] = tested on: JEG-3; test: as above; settings: Gynecologic cancer cell panel viability, ATPlite luminescence, 48 h; series mostly up to 57.5 µM
In short: as §1

[8] = tested on: OV90; test: as above; settings: Gynecologic cancer cell panel viability, ATPlite luminescence, 48 h; series mostly up to 57.5 µM
In short: as §1

[9] = tested on: PA-1; test: as above; settings: Gynecologic cancer cell panel viability, ATPlite luminescence, 48 h; series mostly up to 57.5 µM
In short: as §1

[10] = tested on: SKOV3; test: as above; settings: Gynecologic cancer cell panel viability, ATPlite luminescence, 48 h; series mostly up to 57.5 µM
In short: as §1

[11] = tested on: Tov-21-G; test: as above; settings: Gynecologic cancer cell panel viability, ATPlite luminescence, 48 h; series mostly up to 57.5 µM
In short: as §1

[12] = tested on: Tov112D; test: as above; settings: Gynecologic cancer cell panel viability, ATPlite luminescence, 48 h; series mostly up to 57.5 µM
In short: as §1

[13] = tested on: HeLa; test: as above; settings: Gynecologic cancer cell panel viability, ATPlite luminescence, 48 h; series mostly up to 57.5 µM
In short: as §1

O=C(O)c1ccnc2cc(C(OCC3CCC(F)(F)CC3)c3ccccc3Cl)[nH]c12 (stereo not drawn)
inactive: outcome [1] | Potency [2] | Potency [3] | outcome [4] | Potency [5] | Potency [6] | Potency [7] | Potency [8] | Potency [9] | Potency [10] | Potency [11] | Potency [12]

O=C(/C=C/C=C/c1ccc2c(c1)OCO2)N1CCCCC1
inactive: outcome [1] | Potency [2] | Potency [3] | outcome [4] | Potency [13] | Potency [6] | Potency [7] | Potency [12]

C=CC(C)(C)C12Nc3c(ccc4c3OC(C)(C)C=C4)C1(O)CC1C(=O)N3CCCC3C(=O)N12 (stereo not drawn)
inactive: outcome [1] inactive [at 17.4 µM] | Potency [2] | outcome [4] | Potency [5] | Potency [13] | Potency [6] | Potency [7] | Potency [8] | Potency [9] | Potency [10] | Potency [11] | Potency [12]

COc1ccc(C2(O)c3c(ccc4c3OC(C)(CCC=C(C)C)C=C4)NC(=O)C2OC)cc1 (stereo not drawn)
inactive: outcome [1] inactive [at 17.4 µM] | Potency [2] | Potency [3] | Potency [5] | Potency [13] | Potency [6] | Potency [7] | Potency [8] | Potency [9] | Potency [11] | Potency [12]

Cc1c(-c2ccc3c(c2)OCO3)oc2ccc(C(O)C(C)O)cc12 (stereo not drawn)
inactive: outcome [1] | Potency [2] | Potency [3] | outcome [4] | Potency [5] | Potency [13] | Potency [6] | Potency [7] | Potency [9] | Potency [12]

COC(=O)C[C@@H]1C(C(=O)O)=CO[C@@H](O[C@@H]2O[C@H](CO)[C@@H](O)[C@H](O)[C@H]2O)/C1=C\COC(=O)/C=C/c1ccc(O)c(OC)c1
inactive: outcome [1] inactive [at 17.4 µM] | Potency [2] | outcome [4] | Potency [5] | Potency [13] | Potency [6] | Potency [7] | Potency [8] | Potency [9] | Potency [10] | Potency [11] | Potency [12]

CCN(CCN(C)C)C(=O)CNCc1cc(C(N)=O)ccn1
inactive: outcome [1] | Potency [2] | outcome [4] | Potency [5] | Potency [13] | Potency [6] | Potency [7] | Potency [8] | Potency [9] | Potency [10] | Potency [11] | Potency [12]

CCC(C)/C=C(C)/C=C/C1=CC2=C(Cl)C(=O)C(C)(O)C(=O)C2(O)C(OC)O1 (stereo not drawn)
inactive: outcome [1] inactive [at 17.4 µM] | Potency [2] | outcome [4] | Potency [13] | Potency [6] | Potency [7] | Potency [8] | Potency [9] | Potency [10] | Potency [11] | Potency [12]

C/C1=C\CC(C)(C)/C=C/C/C(C(=O)O)=C/CC1
inactive: outcome [1] | Potency [2] | outcome [4] | Potency [5] | Potency [13] | Potency [6] | Potency [8] | Potency [9] | Potency [10] | Potency [11] | Potency [12]

Cc1ccc2nc(NC(=O)CSc3nc4c(c(=O)n3-c3ccc(F)cc3)SCC4)sc2c1
inactive: outcome [1] | Potency [2] | outcome [4] | Potency [5] | Potency [13] | Potency [6] | Potency [7] | Potency [8] | Potency [9] | Potency [10] | Potency [11] | Potency [12]

FC(F)(F)c1nnc2c(Sc3ccccc3)nc3ccc(Cl)cc3n12
inactive: outcome [1] | Potency [2] | outcome [4] | Potency [13] | Potency [6] | Potency [7] | Potency [8] | Potency [9] | Potency [11] | Potency [12]

CC1(C)CC[C@]2(C(=O)O[C@@H]3O[C@H](CO[C@@H]4O[C@H](CO)[C@@H](O)[C@H](O)[C@H]4O)[C@@H](O)[C@H](O[C@@H]4O[C@H](CO)[C@@H](O)[C@H](O)[C@H]4O)[C@H]3O)[C@H](O)C[C@]3(C)C(=CCC4[C@@]5(C)CC[C@H](O[C@@H]6OC[C@@H](O)[C@H](O)[C@H]6O)[C@@](C)(C(=O)O)C5CC[C@]43C)[C@@H]2C1 (stereo partly drawn)
inactive: outcome [1] inactive [at 9.27 µM] | activity change, negative = cytotoxicity [2] -4.53% [at 11.6 µM] | activity change, negative = cytotoxicity [4] 0.848% [at 11.6 µM] | activity change, negative = cytotoxicity [5] 1.6% [at 11.6 µM] | activity change, negative = cytotoxicity [13] 2.79% [at 11.6 µM] | activity change, negative = cytotoxicity [6] 10.6% [at 11.6 µM] | activity change, negative = cytotoxicity [7] -3% [at 11.6 µM] | activity change, negative = cytotoxicity [8] 6.96% [at 11.6 µM] | activity change, negative = cytotoxicity [9] 0.131% [at 11.6 µM] | activity change, negative = cytotoxicity [11] 3.95% [at 11.6 µM] | activity change, negative = cytotoxicity [12] -6.08% [at 11.6 µM]

O=C(O)CC(CCc1ccccc1)OC1OC(CO)C(O)C(O)C1O (stereo not drawn)
inactive: outcome [1] | Potency [2] | outcome [4] | Potency [5] | Potency [13] | Potency [7] | Potency [8] | Potency [9] | Potency [10] | Potency [11] | Potency [12]

C/C=C(/C)C(=O)OC1CC(C)(C)CC2C3=CCC4C5(C)CCC(OC6OC(C)C(OC7OC(C(=O)O)C(O)C(OC8OC(CO)C(O)C(O)C8OC8OC(CO)C(O)C(O)C8O)C7O)C(O)C6O)C(C)(C)C5CCC4(C)C3(C)C(OC(=O)/C=C/C=C/C=C/CCC)C(OC(C)=O)C12CO (stereo not drawn)
inactive: outcome [1] inactive [at 9.27 µM] | activity change, negative = cytotoxicity [2] -5.83% [at 6.55 µM] | activity change, negative = cytotoxicity [4] -6.51% [at 6.55 µM] | activity change, negative = cytotoxicity [5] 13.9% [at 6.55 µM] | activity change, negative = cytotoxicity [13] 0% [at 6.55 µM] | activity change, negative = cytotoxicity [6] -3.11% [at 6.55 µM] | activity change, negative = cytotoxicity [7] -5.73% [at 6.55 µM] | activity change, negative = cytotoxicity [8] -14.1% [at 6.55 µM] | activity change, negative = cytotoxicity [9] -0.509% [at 6.55 µM] | activity change, negative = cytotoxicity [10] -20.2% [at 6.55 µM] | activity change, negative = cytotoxicity [11] -0.72% [at 6.55 µM] | activity change, negative = cytotoxicity [12] 1.97% [at 6.55 µM]

COc1cc(C(CO)C(OC2OC(CO)C(O)C(O)C2O)c2ccc(O)c(OC)c2)ccc1O (stereo not drawn)
inactive: outcome [1] inactive [at 17.4 µM] | Potency [2] | outcome [4] | Potency [5] | Potency [13] | Potency [6] | Potency [7] | Potency [8] | Potency [10] | Potency [11] | Potency [12]

C/C=C/C1OC2=C(C(=O)OC2(C)O)C(O)C1O (stereo not drawn)
inactive: outcome [1] | Potency [2] | outcome [4] | Potency [5] | Potency [13] | Potency [6] | Potency [7] | Potency [8] | Potency [9] | Potency [10] | Potency [11] | Potency [12]

Reference: PubChem BioAssay (NCATS)
